Assay outcomes deposited in PubChem BioAssay by National Center for Advancing Translational Sciences (NCATS).
Many of the other results were omitted from the sample, so hits are more common in it than they were.
ClpP mod: qHTS Assay for Activators of ClpP; ATP-dependent Clp protease proteolytic subunit (Bacillus subtilis (strain 168)), P80244; purified B. subtilis ClpP, FRET peptide cleavage, 20 min; Potency, µM (top dose mostly 57.5 µM); hit rate 1.9% among 340,000; active means well fitted falling curve with a large enough effect; further: the source files actives as falling curves though it sought activators and does not explain the sign; nearly all actives have a fitted effect of over 65% in size
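FRET quenching reversal measured ClpP activation: 10 microg/mL B. subtilis ClpP at pH 8 with the FRET-FV decapeptide, read at 430 nm after 320 nm excitation. The 20-min minus 0-min signal was scaled between DMSO/no-enzyme wells and ADEP (5.8 microM final).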
Eya2 inh: inhibitors of human Eya2 phosphatase activity | Potency, µM (top dose mostly 76.9 µM), hits mostly inhibitors | hit rate 0.006% among 330,000 | recombinant Eya2, OMFP fluorescence dephosphorylation (OMFP is methylfluorescein phosphate)
Target sequence (O00167 whole entry, looked up): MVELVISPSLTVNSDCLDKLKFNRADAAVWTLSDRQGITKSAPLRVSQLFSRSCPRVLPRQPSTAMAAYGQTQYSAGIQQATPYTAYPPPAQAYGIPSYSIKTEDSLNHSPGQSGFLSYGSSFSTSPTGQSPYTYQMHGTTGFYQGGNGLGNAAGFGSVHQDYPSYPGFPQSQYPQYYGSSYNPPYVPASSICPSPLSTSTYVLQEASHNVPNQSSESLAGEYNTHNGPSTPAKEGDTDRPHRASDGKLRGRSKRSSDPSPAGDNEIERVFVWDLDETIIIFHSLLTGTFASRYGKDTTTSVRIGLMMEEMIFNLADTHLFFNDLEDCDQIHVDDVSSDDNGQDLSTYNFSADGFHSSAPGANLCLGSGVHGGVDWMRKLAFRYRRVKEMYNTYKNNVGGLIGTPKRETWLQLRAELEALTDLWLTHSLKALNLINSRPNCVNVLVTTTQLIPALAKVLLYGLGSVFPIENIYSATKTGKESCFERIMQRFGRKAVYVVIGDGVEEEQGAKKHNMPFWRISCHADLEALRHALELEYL
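Eya2 (0.2 uM) preincubated 10 min at ambient with compound, then OMFP substrate added at 50 uM; 10 min reaction in 50 mM HEPES pH 7.5, 50 mM NaCl, 5 uM MgCl2, 0.05% BSA, 1 mM DTT. Fluorescence read at Ex 485/Em 525 nm.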
USP2a inh: inhibitors of human ubiquitin-specific protease USP2a | O75604 | USP2 core, Ub-CHOP2 coupled fluorogenic reporter, 485/531 | Potency, µM (highest dose often 38.3 µM), most hits filed as inhibitors | hit rate 0.01% among 330,000 | AID 463254
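Cell-free coupled assay: 10nM USP2 core preincubated 30min RT with compound in Tris-HCl pH 8.0/CaCl2/CHAPS buffer, then 25nM Ub-CHOP2 and 25nM reporter substrate; fluorescence (Ex 485/Em 531) read after 60min RT, normalized to NEM inhibition, concentration-response curves fitted.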
GALK inhibitor: inhibitors of human galactokinase; Potency, µM (highest dose often 57.5 µM), actives largely listed as inhibitors; P51570; AID 1868; Purified GALK, Kinase-Glo residual ATP luminescence; hit rate 0.007% among 270,000
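Luminescence from leftover ATP (Ultra-Glo luciferase/luciferin) served as read-out after a 1 h room-temperature reaction of 5 nM GALK with 35 uM ATP and 100 uM galactose.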
Of the large screens only hits and unclear results are named; the others gave an inactive call. Unless noted, the call rests on the fitted dose curve; in most records, active means well fitted inhibition curve with a large enough effect; inconclusive means small, poorly fitted or top-dose-only effect, or effect the other way; inactive means flat fitted curve, though single readings scatter.

COc1ccc(-c2cc(OC)c3ccccc3n2)cc1	ClpP mod 20µM
COc1ccc(NC(=O)CSc2nc(-c3ccccc3)nc3c2Cc2c(CO)cnc(C)c2O3)cc1Cl	none (no result: Eya2 inh, USP2a inh, GALK inhibitor)
CC(=O)N1CCc2cc3nc(C)cc(C)c3cc21	ClpP mod 25µM
O=c1oc2cc(OCc3c(F)c(F)c(F)c(F)c3F)ccc2cc1-c1ccccn1	ClpP mod 15.8µM
Cc1oc2c(CN3CCOCC3)c(O)ccc2c(=O)c1-c1ccccc1	ClpP mod 28µM
Cn1c(/C(C#N)=C/C2CC=CCC2)nc2ccccc21 (stereo not given)	none
CN1CCN(C(=O)Nc2cccc3ccccc23)CC1	ClpP mod 16µM
COc1cc(/C=N/c2oc(-c3ccccc3)cc2C#N)ccc1O	ClpP mod 3.5µM
Cc1ccc(NC(=O)CC2OC(=O)c3ccccc32)cc1S(=O)(=O)N1CCOCC1 (stereo not given)	none (no result: GALK inhibitor)
CC(=O)Nc1nonc1-c1nc2ccccc2n1CC1CC1	ClpP mod inconclusive
Cc1cc2ccccc2c(=O)n1CC(=O)NCC1COc2ccccc2O1 (stereo not given)	ClpP mod 25.1µM
c1ccc2[nH]c(-c3cscn3)nc2c1	none
CCCCCn1c(=NC(=O)c2ccco2)c(C(=O)OCC)cc2c(=O)n3ccccc3nc21	ClpP mod 16µM
CC(C)CCNC(=O)c1ccc(C2SCC(=O)N2Cc2ccco2)cc1 (stereo not given)	none
CC1=NN(C(=O)CCc2ccccc2)C(O)(c2ccncc2)C1 (stereo not given)	none
Cc1[nH]c2ccc(Br)cc2c(=O)c1CN1CCCCC1	none
CC(=O)c1ccc(S(=O)(=O)N2CCN(c3nc(-c4cccs4)nc4ccccc34)CC2)cc1	none (no result: Eya2 inh, USP2a inh, GALK inhibitor)
O=C(Nc1cccc(C(F)(F)F)c1)c1cccnc1NCCc1ccccc1	ClpP mod 28.2µM
CCCC(=O)Nc1nnc(-c2cccc(OCC)c2)s1	ClpP mod 28µM
O=C(OCCN1C(=O)c2cccc3c(N4CCOCC4)ccc(c23)C1=O)c1ccc(Cl)cc1	none
O=C(Cc1ccc([N+](=O)[O-])cc1)NCc1ccccc1Cl	ClpP mod 11µM
COc1ccc(-c2cc(C(=O)N3CCCC3)c3ccccc3n2)cc1	none
Cn1c(-c2cccs2)nc2ccccc21	none
CN(C)c1ccnc(-n2cccc2/C=N/OCc2ccccc2)c1C#N	ClpP mod 14µM
C[C@H]1COC(=O)[C@@H](Cc2ccc(F)cc2)CC/C=C\C[C@H](CC(=O)NCCO)C(=O)N1	none (no result: GALK inhibitor)
CC(C)c1ccc2oc(-c3ccc(Cl)c(NC(=O)Cc4ccccc4)c3)nc2c1	none (no result: Eya2 inh, USP2a inh, GALK inhibitor)
N#Cc1nc(Cc2ccccc2)oc1N1CCN(c2ccccc2)CC1	none
CCOC(=O)c1cccc(S(=O)(=O)N(CCO)Cc2cc3cc(OC)ccc3[nH]c2=O)c1	ClpP mod inconclusive
Cc1c(Cl)cccc1S(=O)(=O)N1CCC(C(=O)NNC(=O)C2CC2)CC1	none (no result: ClpP mod)
Clc1ccc(-c2nc3ccccn3c2Nc2ccc3c(c2)OCCO3)s1	none (no result: Eya2 inh, USP2a inh, GALK inhibitor)
N#Cc1nc(-c2ccccc2Cl)oc1N1CCN(C(=O)c2ccco2)CC1	none
O=C(NN1CCOCC1)c1cc(-c2cccs2)nc2ccccc12	ClpP mod 10µM
O=C(N/N=C/c1ccc2ncccc2c1)c1cc(-c2cccs2)nc2ccccc12	none
CCCCN(C)C(=O)CCCCn1c(=O)[nH]c2cc(OCC)c(OCC)cc2c1=O	ClpP mod 35µM
CC1=C(C(=O)OC(C)C)C(c2cccnc2)C2=C(CCCC2=O)N1 (stereo not given)	ClpP mod 28µM
Cc1cccc(C)c1Nc1c(-c2ccsc2)nc2ccccn12	ClpP mod 28µM (no result: Eya2 inh, USP2a inh, GALK inhibitor)
C=CCCC(=O)N1CCC(Oc2cccc(C(=O)NCc3ccccn3)c2)CC1	none
Cc1cccn2c(=O)c3cc(C(=O)NC(C)(C)C)n(C)c3nc12	none (no result: Eya2 inh, USP2a inh, GALK inhibitor)
Cn1c(N)c(C(=O)CSc2nnc(-c3ccccc3F)n2C2CC2)c(=O)n(C)c1=O	none (no result: ClpP mod)
Cc1cccn2c(=O)c3cc(C#N)c(=N)n(CCN4CCOCC4)c3nc12	ClpP mod 16µM
COC(=O)CCCCC1SCC(NC(=O)OC)C1NC(=O)OC (stereo not given)	none
